Measured values reported in article PMC7862700, “An all-to-all approach to the identification of sequence-specific readers for epigenetic DNA modifications on cytosine”.

Key:
Assay in all cases: DAPPL (digital affinity profiling via proximity ligation, sequencing); 10 mM Tris-HCl pH 7.5, 50 mM NaCl, 1 mM DTT, 4% glycerol, room temperature, 30 min; GST-TFs on glutathione beads, 16-mer random dsDNA library, 0.1% formaldehyde crosslink after washing; high values mean tight binding
[1] = biological target: T1, FLI1 (Homo sapiens, UniProt Q01543 1-452); conditions: protein: recombinant; tags: N-terminal GST; dsDNA, one strand shown
T1 sequence: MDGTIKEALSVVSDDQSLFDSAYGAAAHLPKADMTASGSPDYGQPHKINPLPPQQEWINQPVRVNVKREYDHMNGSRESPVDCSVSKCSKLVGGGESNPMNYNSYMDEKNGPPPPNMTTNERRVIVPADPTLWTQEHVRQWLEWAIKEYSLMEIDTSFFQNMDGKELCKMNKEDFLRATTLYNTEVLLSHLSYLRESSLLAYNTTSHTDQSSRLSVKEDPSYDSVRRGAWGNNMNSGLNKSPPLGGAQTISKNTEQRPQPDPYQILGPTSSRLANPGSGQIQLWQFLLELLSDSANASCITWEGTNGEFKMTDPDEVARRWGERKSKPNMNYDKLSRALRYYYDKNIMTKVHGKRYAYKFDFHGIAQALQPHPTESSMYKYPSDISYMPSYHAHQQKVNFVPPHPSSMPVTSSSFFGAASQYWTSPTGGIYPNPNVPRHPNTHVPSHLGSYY
Summary of the method: (§1)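 A tag-only sample was pooled with DNA-barcoded human transcription factors that had been expressed in yeast as GST fusions and captured on glutathione beads. The pools were incubated for 30 min at room temperature with 200 nmole of a random double-stranded 16-mer DNA library in Tris/NaCl/DTT/glycerol buffer, then washed, crosslinked with 0.1% formaldehyde, proximity-ligated (BsaI/T4 ligase, 1 h, 37 °C), PCR-amplified and sequenced on an Illumina NextSeq500. Binding signal is each hexamer's read frequency for a factor divided by its frequency for the tag-only sample.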

[2] = biological target: T2, ELK1 (Homo sapiens, UniProt P19419 1-428); conditions: protein: recombinant; tags: N-terminal GST; dsDNA, one strand shown
T2 sequence: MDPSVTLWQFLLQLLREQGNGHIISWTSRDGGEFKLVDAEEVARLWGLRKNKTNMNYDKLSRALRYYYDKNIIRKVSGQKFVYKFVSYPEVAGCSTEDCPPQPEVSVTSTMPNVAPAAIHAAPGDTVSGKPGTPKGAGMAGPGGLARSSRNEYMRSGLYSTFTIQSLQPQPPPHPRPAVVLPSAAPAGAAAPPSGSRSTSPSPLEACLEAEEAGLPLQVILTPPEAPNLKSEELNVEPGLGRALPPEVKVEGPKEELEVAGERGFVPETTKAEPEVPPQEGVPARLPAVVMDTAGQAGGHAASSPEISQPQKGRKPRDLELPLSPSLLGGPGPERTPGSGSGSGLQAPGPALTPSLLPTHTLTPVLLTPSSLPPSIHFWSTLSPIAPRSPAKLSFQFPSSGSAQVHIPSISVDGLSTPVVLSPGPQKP
Summary of the method: as §1

[3] = biological target: T3, GABPA (Homo sapiens, UniProt Q06546 1-454); conditions: protein: recombinant; tags: N-terminal GST; dsDNA, one strand shown
T3 sequence: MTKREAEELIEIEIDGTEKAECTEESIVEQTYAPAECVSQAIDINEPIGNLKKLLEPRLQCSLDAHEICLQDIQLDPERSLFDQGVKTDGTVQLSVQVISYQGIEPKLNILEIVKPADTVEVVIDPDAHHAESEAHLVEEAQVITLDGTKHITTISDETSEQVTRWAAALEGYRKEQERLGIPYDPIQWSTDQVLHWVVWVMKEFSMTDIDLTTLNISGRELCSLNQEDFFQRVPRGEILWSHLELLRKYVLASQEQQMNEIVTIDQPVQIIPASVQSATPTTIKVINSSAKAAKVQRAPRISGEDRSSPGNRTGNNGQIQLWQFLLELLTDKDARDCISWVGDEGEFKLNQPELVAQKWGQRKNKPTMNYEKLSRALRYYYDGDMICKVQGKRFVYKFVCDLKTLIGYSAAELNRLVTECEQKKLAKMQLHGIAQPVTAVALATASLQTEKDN
Summary of the method: as §1

[4] = biological target: T4, ERG (Homo sapiens, UniProt P11308 1-479); conditions: protein: recombinant; tags: N-terminal GST; dsDNA, one strand shown
T4 sequence: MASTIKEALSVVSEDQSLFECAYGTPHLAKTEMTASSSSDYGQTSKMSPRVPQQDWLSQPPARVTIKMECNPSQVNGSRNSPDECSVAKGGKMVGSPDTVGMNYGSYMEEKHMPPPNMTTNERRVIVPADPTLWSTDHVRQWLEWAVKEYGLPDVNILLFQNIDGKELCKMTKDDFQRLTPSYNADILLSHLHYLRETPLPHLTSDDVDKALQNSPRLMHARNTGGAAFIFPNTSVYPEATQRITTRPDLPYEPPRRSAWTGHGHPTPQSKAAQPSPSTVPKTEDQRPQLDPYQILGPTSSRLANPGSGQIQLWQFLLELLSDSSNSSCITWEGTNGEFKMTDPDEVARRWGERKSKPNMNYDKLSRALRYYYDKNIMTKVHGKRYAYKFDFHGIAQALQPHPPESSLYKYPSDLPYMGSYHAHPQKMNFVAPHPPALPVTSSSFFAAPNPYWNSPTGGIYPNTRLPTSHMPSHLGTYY
Summary of the method: as §1

[5] = biological target: ELF1 (Homo sapiens, UniProt P32519 1-619); conditions: protein: recombinant; tags: N-terminal GST; dsDNA, one strand shown
Summary of the method: as §1

[6] = biological target: T5, EHF (Homo sapiens, UniProt Q9NZC4 1-300); conditions: protein: recombinant; tags: N-terminal GST; dsDNA, one strand shown
T5 sequence: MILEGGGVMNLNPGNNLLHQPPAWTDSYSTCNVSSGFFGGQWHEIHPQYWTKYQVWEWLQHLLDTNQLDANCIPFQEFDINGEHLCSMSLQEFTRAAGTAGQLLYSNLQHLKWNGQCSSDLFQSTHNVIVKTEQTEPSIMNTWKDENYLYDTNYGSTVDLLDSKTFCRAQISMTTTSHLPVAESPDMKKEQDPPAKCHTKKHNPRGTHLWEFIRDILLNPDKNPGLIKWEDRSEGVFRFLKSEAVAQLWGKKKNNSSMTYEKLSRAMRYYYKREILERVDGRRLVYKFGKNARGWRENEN
Summary of the method: as §1

[7] = biological target: SPI1 (Homo sapiens, UniProt P17947 1-270); conditions: protein: recombinant; tags: N-terminal GST; dsDNA, one strand shown
Summary of the method: as §1

[8] = biological target: SPIB (Homo sapiens, UniProt Q01892 1-262); conditions: protein: recombinant; tags: N-terminal GST; dsDNA, one strand shown
Summary of the method: as §1

[9] = biological target: T6, ELK3 (Homo sapiens, UniProt P41970 1-407); conditions: protein: recombinant; tags: N-terminal GST; dsDNA, one strand shown
T6 sequence: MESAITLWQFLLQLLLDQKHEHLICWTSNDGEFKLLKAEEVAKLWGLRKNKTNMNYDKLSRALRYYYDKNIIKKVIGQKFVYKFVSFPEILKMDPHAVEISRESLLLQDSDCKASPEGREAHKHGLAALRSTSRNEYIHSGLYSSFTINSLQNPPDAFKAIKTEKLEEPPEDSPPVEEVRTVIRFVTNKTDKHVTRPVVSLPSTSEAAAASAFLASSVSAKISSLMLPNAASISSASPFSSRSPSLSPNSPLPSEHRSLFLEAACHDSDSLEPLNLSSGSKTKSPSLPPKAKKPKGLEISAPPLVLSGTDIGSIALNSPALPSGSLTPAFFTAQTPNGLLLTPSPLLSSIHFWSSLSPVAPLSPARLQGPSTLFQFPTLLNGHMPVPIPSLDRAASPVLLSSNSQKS
Summary of the method: as §1

[10] = biological target: T7, FEV (Homo sapiens, UniProt Q99581 1-238); conditions: protein: recombinant; tags: N-terminal GST; dsDNA, one strand shown
T7 sequence: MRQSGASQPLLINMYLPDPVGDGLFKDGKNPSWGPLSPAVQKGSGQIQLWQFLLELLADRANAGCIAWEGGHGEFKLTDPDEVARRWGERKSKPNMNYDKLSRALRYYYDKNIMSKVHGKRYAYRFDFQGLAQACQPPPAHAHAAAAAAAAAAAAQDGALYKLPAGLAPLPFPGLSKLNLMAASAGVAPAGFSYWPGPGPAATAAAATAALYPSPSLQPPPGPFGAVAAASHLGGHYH
Summary of the method: as §1

[11] = biological target: ETV5 (Homo sapiens, UniProt P41161 1-510); conditions: protein: recombinant; tags: N-terminal GST; dsDNA, one strand shown
Summary of the method: as §1

[12] = biological target: HSF1 (Homo sapiens, UniProt Q00613 1-529); conditions: protein: recombinant; tags: N-terminal GST; chain copies: 3; dsDNA, one strand shown
Summary of the method: as §1

[13] = biological target: T8, SPIC (Homo sapiens, UniProt Q8N5J4 1-248); conditions: protein: recombinant; tags: N-terminal GST; dsDNA, one strand shown
T8 sequence: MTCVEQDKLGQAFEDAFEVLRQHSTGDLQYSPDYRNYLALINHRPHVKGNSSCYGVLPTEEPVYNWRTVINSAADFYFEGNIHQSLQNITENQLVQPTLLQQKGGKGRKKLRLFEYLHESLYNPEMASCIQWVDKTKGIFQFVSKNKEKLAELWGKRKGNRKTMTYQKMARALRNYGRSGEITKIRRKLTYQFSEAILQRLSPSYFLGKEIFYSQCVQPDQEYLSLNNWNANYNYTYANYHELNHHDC
Summary of the method: as §1

[14] = biological target: ELF4 (Homo sapiens, UniProt Q99607 1-663); conditions: protein: recombinant; tags: N-terminal GST; dsDNA, one strand shown
Summary of the method: as §1

[15] = biological target: T9, ELK4 (Homo sapiens, UniProt P28324-2 1-405); conditions: protein: recombinant; tags: N-terminal GST; dsDNA, one strand shown
T9 sequence: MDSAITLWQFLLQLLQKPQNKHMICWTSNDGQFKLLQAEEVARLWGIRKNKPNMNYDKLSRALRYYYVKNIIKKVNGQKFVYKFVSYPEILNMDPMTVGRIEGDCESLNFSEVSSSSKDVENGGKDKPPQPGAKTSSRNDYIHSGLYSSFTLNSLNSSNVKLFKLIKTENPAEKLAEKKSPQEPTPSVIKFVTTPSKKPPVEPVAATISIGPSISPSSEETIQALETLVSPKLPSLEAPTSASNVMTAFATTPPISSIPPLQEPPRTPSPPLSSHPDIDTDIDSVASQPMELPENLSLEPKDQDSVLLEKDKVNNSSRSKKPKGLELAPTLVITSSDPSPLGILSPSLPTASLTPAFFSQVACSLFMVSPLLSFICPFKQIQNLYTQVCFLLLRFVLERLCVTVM
Summary of the method: as §1

[16] = biological target: T10, ETV2 (Homo sapiens, UniProt O00321 1-342); conditions: protein: recombinant; tags: N-terminal GST; dsDNA, one strand shown
T10 sequence: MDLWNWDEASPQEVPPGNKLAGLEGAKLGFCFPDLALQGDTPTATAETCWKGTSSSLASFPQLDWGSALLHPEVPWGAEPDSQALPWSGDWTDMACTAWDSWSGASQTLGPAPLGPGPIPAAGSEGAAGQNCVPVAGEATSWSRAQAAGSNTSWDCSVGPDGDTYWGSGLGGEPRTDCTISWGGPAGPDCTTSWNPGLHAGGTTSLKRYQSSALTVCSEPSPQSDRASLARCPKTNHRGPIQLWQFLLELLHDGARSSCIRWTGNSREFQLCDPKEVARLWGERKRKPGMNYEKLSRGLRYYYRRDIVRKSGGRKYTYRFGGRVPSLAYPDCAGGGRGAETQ
Summary of the method: as §1

[17] = biological target: T11, ELF3 (Homo sapiens, UniProt P78545 1-371); conditions: protein: recombinant; tags: N-terminal GST; dsDNA, one strand shown
T11 sequence: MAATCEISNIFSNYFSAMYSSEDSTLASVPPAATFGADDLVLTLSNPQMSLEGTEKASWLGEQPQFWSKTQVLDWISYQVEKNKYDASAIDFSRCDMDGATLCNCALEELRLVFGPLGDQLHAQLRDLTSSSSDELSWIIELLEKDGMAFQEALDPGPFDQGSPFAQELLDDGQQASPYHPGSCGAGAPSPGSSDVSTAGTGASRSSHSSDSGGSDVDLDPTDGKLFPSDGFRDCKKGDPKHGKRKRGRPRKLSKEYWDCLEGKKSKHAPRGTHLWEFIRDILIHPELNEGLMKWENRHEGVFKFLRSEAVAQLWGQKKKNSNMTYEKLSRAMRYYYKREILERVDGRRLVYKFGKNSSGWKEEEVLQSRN
Summary of the method: as §1

[18] = biological target: CRX (Homo sapiens, UniProt O43186 1-299); conditions: protein: recombinant; tags: N-terminal GST; dsDNA, one strand shown
Summary of the method: as §1

[19] = biological target: ETV1 (Homo sapiens, UniProt P50549 1-477); conditions: protein: recombinant; tags: N-terminal GST; dsDNA, one strand shown
Summary of the method: as §1

ETV5, sequence (P41161 whole entry): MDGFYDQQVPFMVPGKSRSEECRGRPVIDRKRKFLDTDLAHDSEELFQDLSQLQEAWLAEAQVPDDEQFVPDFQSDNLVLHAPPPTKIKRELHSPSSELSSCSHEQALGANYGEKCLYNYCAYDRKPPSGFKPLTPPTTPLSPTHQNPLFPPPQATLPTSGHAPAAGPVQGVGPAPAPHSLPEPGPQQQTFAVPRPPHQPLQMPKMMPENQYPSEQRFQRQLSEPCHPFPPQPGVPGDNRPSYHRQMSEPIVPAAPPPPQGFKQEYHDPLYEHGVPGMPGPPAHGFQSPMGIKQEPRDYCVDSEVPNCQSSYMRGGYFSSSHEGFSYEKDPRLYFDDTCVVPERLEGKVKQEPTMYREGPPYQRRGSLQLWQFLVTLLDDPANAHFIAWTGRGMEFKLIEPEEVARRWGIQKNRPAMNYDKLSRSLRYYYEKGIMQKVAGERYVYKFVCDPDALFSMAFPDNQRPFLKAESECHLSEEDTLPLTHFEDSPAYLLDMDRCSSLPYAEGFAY
ETV1, sequence (P50549 whole entry): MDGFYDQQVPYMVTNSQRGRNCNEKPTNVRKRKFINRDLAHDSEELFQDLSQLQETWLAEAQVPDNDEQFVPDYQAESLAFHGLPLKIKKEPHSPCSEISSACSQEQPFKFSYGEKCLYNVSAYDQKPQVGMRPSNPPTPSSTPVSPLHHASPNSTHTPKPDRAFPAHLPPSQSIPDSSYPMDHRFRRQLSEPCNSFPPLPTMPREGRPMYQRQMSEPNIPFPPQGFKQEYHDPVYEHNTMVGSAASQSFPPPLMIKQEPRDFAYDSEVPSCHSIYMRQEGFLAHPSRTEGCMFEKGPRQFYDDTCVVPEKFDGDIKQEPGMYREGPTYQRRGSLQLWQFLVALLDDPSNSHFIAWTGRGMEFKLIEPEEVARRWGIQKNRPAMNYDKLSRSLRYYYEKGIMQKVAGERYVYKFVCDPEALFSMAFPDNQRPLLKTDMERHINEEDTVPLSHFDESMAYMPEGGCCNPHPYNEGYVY
SPIB, sequence (Q01892 whole entry): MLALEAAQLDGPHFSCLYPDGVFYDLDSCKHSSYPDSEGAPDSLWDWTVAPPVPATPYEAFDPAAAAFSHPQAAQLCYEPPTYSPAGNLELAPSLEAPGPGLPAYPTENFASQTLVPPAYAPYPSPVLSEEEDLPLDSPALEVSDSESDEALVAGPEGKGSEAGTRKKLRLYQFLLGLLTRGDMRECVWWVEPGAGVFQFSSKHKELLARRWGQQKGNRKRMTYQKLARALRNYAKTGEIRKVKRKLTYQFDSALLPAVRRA
ELF1, sequence (P32519 whole entry): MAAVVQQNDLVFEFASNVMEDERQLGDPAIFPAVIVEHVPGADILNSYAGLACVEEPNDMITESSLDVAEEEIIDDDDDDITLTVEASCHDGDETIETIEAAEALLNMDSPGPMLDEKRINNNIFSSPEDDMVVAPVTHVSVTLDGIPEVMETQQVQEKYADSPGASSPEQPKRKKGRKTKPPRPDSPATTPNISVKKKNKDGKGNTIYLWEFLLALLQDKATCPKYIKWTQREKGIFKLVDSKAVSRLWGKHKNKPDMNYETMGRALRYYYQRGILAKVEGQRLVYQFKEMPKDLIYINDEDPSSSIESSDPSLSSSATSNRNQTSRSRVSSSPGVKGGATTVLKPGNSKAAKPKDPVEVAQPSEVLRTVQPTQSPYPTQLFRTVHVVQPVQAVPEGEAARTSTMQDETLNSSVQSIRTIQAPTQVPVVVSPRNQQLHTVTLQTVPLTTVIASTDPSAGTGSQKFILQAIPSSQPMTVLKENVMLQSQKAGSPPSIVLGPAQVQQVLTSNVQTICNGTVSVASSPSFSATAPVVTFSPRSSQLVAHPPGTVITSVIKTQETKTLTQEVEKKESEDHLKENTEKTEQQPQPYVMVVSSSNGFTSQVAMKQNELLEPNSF
HSF1, sequence (Q00613 whole entry): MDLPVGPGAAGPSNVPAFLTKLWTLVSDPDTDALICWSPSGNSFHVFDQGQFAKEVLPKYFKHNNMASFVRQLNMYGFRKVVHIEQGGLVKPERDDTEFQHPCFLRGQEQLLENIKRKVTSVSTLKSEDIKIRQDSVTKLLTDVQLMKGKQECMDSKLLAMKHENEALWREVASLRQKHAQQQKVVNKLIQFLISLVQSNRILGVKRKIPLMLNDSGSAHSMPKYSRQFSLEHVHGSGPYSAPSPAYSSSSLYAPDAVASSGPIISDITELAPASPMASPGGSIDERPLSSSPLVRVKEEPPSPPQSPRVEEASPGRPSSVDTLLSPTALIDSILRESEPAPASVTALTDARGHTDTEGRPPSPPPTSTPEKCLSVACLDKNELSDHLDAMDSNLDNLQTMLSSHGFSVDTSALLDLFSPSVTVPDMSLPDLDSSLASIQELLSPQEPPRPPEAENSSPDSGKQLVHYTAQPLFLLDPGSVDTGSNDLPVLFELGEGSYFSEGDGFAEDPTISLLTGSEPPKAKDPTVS
CRX, sequence (O43186 whole entry): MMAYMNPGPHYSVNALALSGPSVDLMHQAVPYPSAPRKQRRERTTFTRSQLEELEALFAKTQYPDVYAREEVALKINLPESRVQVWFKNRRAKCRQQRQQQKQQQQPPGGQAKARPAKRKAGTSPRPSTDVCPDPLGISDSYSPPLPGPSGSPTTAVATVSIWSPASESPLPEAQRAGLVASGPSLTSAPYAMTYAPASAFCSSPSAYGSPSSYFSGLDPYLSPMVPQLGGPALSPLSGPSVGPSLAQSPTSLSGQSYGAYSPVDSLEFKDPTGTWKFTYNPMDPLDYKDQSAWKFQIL
ELF4, sequence (Q99607 whole entry): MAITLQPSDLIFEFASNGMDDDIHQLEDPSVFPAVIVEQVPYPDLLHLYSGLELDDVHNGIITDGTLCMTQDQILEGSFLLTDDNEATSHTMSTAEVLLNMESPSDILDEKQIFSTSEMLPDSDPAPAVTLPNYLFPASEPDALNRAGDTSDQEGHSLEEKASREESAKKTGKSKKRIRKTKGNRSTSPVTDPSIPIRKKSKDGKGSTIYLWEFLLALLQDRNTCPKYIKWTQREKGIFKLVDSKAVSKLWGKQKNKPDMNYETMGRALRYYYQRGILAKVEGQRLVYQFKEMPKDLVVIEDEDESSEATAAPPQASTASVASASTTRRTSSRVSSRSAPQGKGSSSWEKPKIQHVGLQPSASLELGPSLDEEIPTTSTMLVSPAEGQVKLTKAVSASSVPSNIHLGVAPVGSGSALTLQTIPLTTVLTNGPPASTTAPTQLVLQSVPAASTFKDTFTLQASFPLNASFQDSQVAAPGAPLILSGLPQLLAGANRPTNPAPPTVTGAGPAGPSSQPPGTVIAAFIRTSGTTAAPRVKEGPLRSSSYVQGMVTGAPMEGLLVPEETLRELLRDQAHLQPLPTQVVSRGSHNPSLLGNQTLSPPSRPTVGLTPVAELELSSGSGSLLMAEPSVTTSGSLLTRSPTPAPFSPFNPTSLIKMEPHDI

TTTCAC
binding signal [1]: 1.39 fold enrichment (6-mer frequency, TF over GST control) | binding signal [2]: 1.34 fold enrichment (6-mer frequency, TF over GST control) | binding signal [3]: 1.37 fold enrichment (6-mer frequency, TF over GST control) | binding signal [4]: 1.33 fold enrichment (6-mer frequency, TF over GST control) | binding signal [5]: 1.43 fold enrichment (6-mer frequency, TF over GST control) | binding signal [6]: 1.3 fold enrichment (6-mer frequency, TF over GST control) | binding signal [7]: 1.34 fold enrichment (6-mer frequency, TF over GST control) | binding signal [8]: 1.27 fold enrichment (6-mer frequency, TF over GST control) | binding signal [9]: 1.39 fold enrichment (6-mer frequency, TF over GST control) | binding signal [10]: 1.37 fold enrichment (6-mer frequency, TF over GST control) | binding signal [11]: 1.37 fold enrichment (6-mer frequency, TF over GST control) | binding signal [12]: 1.23 fold enrichment (6-mer frequency, TF over GST control) | binding signal [13]: 1.17 fold enrichment (6-mer frequency, TF over GST control) | binding signal [14]: 1.43 fold enrichment (6-mer frequency, TF over GST control) | binding signal [15]: 1.52 fold enrichment (6-mer frequency, TF over GST control) | binding signal [16]: 1.35 fold enrichment (6-mer frequency, TF over GST control) | binding signal [17]: 1.26 fold enrichment (6-mer frequency, TF over GST control) | binding signal [18]: 1.14 fold enrichment (6-mer frequency, TF over GST control) | binding signal [19]: 1.42 fold enrichment (6-mer frequency, TF over GST control)
